# Laboratory results as given in paper PMC7862700, “An all-to-all approach to the identification of sequence-specific readers for epigenetic DNA modifications on cytosine”.
# How the values were obtained:
# Assay in all cases: DAPPL (digital affinity profiling via proximity ligation, sequencing); 10 mM Tris-HCl pH 7.5, 50 mM NaCl, 1 mM DTT, 4% glycerol, room temperature, 30 min; GST-TFs on glutathione beads, 16-mer random dsDNA library, 0.1% formaldehyde crosslink after washing; high values mean tight binding
# Conditions in all cases: protein: recombinant; tags: N-terminal GST; dsDNA, one strand shown
# [1] = target: T1, FLI1 (Homo sapiens, UniProt Q01543 1-452)
# T1 sequence: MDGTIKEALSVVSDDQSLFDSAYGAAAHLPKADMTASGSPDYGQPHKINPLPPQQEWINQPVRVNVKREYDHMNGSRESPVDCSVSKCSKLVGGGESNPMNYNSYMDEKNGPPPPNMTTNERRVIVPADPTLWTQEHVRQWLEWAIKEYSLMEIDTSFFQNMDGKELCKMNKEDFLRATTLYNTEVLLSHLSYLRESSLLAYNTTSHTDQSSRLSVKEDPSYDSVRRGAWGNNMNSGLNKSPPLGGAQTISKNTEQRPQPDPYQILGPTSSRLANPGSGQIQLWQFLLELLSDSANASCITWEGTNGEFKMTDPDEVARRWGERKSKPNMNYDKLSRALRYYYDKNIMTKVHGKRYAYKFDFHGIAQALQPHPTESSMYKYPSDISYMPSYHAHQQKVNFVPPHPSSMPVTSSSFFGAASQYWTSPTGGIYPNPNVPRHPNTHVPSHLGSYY
# How it was run: (§1)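 After expression in yeast as GST fusions, human transcription factors were bound to glutathione beads, DNA-barcoded and mixed with a tag-only sample. The pools were incubated with 200 nmole of a 16-mer random double-stranded DNA library in Tris/NaCl/DTT/glycerol buffer (30 min, room temperature), washed and crosslinked with 0.1% formaldehyde. Proximity ligation with BsaI/T4 ligase ran for 1 h at 37 °C, before PCR amplification and sequencing on an Illumina NextSeq500. Binding signal is a hexamer's read frequency for a factor divided by its frequency for the tag-only sample.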
# [2] = target: T2, ELK1 (Homo sapiens, UniProt P19419 1-428)
# T2 sequence: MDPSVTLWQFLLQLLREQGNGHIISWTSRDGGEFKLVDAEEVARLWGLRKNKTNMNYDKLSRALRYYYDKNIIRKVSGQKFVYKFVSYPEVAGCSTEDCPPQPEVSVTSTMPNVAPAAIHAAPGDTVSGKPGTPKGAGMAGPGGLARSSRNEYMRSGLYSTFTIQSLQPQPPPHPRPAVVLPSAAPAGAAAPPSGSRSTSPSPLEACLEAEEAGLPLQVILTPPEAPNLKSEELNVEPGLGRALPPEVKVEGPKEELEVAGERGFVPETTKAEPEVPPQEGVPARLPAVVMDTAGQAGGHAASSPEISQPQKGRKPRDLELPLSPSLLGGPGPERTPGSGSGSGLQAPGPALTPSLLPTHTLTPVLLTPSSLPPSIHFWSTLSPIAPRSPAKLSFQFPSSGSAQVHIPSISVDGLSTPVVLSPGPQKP
# How it was run: as §1
# [3] = target: T3, GABPA (Homo sapiens, UniProt Q06546 1-454)
# T3 sequence: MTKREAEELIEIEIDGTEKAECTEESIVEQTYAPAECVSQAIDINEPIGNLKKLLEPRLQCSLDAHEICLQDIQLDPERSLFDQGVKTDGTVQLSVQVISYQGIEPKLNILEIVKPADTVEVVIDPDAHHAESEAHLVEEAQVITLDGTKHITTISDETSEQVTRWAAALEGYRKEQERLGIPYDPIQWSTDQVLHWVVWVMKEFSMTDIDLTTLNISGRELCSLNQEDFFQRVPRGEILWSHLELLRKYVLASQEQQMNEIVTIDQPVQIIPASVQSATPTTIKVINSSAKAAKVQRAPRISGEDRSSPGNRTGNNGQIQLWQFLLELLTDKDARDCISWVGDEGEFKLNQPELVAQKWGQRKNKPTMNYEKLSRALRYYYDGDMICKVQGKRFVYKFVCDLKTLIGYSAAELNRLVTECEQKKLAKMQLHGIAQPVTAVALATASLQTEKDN
# How it was run: as §1
# [4] = target: T4, ERG (Homo sapiens, UniProt P11308 1-479)
# T4 sequence: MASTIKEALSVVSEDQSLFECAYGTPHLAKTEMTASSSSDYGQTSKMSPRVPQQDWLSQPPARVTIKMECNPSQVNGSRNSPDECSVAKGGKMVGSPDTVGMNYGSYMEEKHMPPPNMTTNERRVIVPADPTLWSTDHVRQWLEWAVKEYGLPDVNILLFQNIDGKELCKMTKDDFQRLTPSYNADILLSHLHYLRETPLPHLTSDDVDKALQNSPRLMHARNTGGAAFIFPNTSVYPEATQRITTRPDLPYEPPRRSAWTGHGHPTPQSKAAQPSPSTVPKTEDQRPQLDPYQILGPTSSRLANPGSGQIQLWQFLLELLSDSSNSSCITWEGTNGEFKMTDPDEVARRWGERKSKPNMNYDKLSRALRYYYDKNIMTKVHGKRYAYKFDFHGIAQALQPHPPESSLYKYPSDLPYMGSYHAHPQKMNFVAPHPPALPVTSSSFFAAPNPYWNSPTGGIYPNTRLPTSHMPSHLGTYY
# How it was run: as §1
# [5] = target: ELF1 (Homo sapiens, UniProt P32519 1-619)
# How it was run: as §1
# [6] = target: T5, EHF (Homo sapiens, UniProt Q9NZC4 1-300)
# T5 sequence: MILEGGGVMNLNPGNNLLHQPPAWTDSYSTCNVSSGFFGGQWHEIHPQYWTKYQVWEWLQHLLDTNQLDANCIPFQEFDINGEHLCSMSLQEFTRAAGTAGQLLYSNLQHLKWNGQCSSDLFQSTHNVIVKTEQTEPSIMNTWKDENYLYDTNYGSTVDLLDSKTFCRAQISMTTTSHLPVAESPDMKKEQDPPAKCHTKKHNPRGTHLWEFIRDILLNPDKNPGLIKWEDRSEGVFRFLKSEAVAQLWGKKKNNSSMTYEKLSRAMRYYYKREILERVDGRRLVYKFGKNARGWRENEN
# How it was run: as §1
# [7] = target: SPI1 (Homo sapiens, UniProt P17947 1-270)
# How it was run: as §1
# [8] = target: SPIB (Homo sapiens, UniProt Q01892 1-262)
# How it was run: as §1
# [9] = target: T6, ELK3 (Homo sapiens, UniProt P41970 1-407)
# T6 sequence: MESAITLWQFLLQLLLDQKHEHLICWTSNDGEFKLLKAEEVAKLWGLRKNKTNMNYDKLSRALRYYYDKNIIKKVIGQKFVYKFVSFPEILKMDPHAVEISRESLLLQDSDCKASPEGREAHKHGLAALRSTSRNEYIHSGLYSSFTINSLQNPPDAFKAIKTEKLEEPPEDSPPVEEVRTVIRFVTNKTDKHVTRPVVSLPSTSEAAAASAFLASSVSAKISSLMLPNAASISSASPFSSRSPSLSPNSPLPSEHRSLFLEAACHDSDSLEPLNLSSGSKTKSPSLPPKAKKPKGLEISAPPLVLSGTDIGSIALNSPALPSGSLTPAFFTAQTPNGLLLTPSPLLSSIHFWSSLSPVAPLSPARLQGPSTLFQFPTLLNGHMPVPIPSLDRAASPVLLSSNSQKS
# How it was run: as §1
# [10] = target: T7, FEV (Homo sapiens, UniProt Q99581 1-238)
# T7 sequence: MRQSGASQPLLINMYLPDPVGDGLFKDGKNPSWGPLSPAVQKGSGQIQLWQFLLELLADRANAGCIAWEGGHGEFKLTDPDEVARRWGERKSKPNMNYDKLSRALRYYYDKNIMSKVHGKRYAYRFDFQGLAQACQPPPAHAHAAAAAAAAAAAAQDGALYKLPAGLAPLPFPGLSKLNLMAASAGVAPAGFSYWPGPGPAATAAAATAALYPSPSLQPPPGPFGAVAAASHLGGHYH
# How it was run: as §1
# [11] = target: ETV5 (Homo sapiens, UniProt P41161 1-510)
# How it was run: as §1
# [12] = target: T8, SPIC (Homo sapiens, UniProt Q8N5J4 1-248)
# T8 sequence: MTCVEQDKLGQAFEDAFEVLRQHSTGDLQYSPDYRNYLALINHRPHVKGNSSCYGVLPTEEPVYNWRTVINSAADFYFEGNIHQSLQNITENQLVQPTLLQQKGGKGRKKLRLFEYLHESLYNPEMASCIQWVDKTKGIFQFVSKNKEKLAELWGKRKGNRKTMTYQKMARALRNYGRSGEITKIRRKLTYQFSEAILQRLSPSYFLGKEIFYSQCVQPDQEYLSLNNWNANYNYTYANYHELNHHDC
# How it was run: as §1
# [13] = target: ELF4 (Homo sapiens, UniProt Q99607 1-663)
# How it was run: as §1
# [14] = target: T9, ELK4 (Homo sapiens, UniProt P28324-2 1-405)
# T9 sequence: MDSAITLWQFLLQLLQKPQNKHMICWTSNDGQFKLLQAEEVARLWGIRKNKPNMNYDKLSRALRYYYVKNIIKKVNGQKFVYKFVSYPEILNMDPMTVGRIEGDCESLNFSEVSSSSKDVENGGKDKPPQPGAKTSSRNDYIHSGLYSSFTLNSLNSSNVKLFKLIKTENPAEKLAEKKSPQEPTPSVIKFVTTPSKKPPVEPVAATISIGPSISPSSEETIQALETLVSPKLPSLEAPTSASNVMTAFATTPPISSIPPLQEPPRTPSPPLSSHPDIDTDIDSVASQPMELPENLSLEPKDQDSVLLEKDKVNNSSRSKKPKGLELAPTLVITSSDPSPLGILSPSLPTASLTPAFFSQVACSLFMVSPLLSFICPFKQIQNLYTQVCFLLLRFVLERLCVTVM
# How it was run: as §1
# [15] = target: T10, ETV2 (Homo sapiens, UniProt O00321 1-342)
# T10 sequence: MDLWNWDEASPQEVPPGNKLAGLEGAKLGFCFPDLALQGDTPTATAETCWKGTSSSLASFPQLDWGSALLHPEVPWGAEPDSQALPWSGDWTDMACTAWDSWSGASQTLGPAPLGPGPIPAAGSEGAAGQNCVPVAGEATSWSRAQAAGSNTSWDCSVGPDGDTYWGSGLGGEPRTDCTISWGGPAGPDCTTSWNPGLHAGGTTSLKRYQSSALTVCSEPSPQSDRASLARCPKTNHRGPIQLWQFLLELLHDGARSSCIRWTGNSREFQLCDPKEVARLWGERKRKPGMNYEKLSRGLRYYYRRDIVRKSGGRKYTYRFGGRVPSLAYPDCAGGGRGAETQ
# How it was run: as §1
# [16] = target: T11, ELF3 (Homo sapiens, UniProt P78545 1-371)
# T11 sequence: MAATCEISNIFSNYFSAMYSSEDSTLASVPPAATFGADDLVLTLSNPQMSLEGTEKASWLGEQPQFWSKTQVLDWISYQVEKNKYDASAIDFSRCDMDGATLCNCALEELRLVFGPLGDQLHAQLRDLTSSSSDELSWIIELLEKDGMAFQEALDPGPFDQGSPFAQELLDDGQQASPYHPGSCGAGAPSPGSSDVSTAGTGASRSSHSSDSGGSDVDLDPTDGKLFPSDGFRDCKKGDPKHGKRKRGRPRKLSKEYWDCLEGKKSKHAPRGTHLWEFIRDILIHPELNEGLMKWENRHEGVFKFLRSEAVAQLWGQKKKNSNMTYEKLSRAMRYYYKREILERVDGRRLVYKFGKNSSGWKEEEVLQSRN
# How it was run: as §1
# [17] = target: ETV1 (Homo sapiens, UniProt P50549 1-477)
# How it was run: as §1
# ELF4, sequence (Q99607 whole entry): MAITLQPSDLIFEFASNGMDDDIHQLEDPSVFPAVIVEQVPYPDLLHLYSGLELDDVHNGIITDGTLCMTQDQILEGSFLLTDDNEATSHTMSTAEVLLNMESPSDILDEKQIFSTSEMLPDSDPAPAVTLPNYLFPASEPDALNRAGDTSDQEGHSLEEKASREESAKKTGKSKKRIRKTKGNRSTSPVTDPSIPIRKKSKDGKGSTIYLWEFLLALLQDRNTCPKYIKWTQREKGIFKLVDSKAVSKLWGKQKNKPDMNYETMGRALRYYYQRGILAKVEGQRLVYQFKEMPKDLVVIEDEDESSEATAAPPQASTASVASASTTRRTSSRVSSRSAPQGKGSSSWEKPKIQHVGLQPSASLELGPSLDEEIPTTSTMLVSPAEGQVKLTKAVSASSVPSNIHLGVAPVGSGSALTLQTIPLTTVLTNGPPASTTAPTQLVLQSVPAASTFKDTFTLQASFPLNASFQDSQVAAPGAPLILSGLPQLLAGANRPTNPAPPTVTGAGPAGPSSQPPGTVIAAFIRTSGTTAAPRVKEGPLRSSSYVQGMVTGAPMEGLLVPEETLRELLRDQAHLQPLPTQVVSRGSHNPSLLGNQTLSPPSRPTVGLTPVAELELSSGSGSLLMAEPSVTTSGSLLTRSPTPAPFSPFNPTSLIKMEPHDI
# ETV5, sequence (P41161 whole entry): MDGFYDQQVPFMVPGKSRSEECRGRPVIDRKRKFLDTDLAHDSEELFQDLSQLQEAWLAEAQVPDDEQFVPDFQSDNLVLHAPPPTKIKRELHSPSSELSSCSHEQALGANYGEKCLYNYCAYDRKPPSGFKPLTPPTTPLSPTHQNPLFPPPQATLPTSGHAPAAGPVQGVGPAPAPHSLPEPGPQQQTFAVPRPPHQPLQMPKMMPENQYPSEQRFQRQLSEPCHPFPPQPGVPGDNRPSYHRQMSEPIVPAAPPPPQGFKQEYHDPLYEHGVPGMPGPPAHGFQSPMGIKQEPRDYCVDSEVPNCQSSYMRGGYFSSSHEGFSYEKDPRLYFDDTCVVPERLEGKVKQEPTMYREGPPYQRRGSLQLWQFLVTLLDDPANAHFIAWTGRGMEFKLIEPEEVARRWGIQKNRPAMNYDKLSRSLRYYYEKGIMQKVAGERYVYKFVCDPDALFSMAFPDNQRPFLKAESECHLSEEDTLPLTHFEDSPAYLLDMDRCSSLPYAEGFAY
# ELF1, sequence (P32519 whole entry): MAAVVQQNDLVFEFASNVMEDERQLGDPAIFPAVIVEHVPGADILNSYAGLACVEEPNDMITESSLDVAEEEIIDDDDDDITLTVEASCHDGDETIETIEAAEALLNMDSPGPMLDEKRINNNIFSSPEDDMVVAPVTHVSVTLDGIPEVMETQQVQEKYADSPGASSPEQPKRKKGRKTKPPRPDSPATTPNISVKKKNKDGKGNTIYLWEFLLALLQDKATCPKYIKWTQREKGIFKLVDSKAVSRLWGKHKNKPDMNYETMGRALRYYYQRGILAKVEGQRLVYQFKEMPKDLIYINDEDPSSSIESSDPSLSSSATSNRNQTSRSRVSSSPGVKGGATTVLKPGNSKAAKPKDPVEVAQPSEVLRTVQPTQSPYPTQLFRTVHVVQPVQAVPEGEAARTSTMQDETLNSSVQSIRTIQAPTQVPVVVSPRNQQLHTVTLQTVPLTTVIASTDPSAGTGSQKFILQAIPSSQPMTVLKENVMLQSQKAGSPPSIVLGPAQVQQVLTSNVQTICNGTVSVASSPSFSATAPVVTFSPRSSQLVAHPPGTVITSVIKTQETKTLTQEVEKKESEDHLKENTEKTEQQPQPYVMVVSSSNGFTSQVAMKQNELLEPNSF
# SPIB, sequence (Q01892 whole entry): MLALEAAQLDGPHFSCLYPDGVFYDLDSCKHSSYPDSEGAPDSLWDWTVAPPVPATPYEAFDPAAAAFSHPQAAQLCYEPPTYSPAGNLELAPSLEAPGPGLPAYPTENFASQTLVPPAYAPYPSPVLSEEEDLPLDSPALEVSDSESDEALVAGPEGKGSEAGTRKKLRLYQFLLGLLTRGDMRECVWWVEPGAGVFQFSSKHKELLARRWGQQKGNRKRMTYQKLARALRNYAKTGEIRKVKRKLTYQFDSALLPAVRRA
# ETV1, sequence (P50549 whole entry): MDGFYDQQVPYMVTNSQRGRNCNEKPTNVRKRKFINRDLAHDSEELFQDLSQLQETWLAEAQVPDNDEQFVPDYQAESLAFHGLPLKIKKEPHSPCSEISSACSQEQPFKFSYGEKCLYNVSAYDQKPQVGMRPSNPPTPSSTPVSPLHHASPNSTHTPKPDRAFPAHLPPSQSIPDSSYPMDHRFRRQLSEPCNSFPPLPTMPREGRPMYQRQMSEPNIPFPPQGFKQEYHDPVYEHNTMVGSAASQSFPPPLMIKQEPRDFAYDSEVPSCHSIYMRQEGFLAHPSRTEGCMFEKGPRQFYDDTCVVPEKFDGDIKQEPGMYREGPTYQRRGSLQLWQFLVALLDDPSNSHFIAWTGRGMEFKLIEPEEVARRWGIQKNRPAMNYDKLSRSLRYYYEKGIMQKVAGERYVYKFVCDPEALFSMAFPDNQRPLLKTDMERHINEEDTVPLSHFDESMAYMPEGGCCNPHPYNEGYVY
sequence,measurement,setting,value
AGCAGC,binding signal,[1],"1.08 fold enrichment (6-mer frequency, TF over GST control)"
same,binding signal,[2],"1.06 fold enrichment (6-mer frequency, TF over GST control)"
same,binding signal,[3],"1.11 fold enrichment (6-mer frequency, TF over GST control)"
same,binding signal,[4],"1.11 fold enrichment (6-mer frequency, TF over GST control)"
same,binding signal,[5],"1.19 fold enrichment (6-mer frequency, TF over GST control)"
same,binding signal,[6],"1.1 fold enrichment (6-mer frequency, TF over GST control)"
same,binding signal,[7],"1.05 fold enrichment (6-mer frequency, TF over GST control)"
same,binding signal,[8],"1.11 fold enrichment (6-mer frequency, TF over GST control)"
same,binding signal,[9],"1.16 fold enrichment (6-mer frequency, TF over GST control)"
same,binding signal,[10],"1.12 fold enrichment (6-mer frequency, TF over GST control)"
same,binding signal,[11],"1.18 fold enrichment (6-mer frequency, TF over GST control)"
same,binding signal,[12],"1.11 fold enrichment (6-mer frequency, TF over GST control)"
same,binding signal,[13],"1.14 fold enrichment (6-mer frequency, TF over GST control)"
same,binding signal,[14],"1.05 fold enrichment (6-mer frequency, TF over GST control)"
same,binding signal,[15],"1.07 fold enrichment (6-mer frequency, TF over GST control)"
same,binding signal,[16],"1.08 fold enrichment (6-mer frequency, TF over GST control)"
same,binding signal,[17],"1.17 fold enrichment (6-mer frequency, TF over GST control)"
